Screening results from PubChem BioAssay.
Most compounds without a hit are left out; they make up all but 3.4% or so of the library.
MITF primary = MITF inhibitors, primary screen, biochemical, AlphaScreen, human. 0.91% of 650,000 active. AlphaScreen MITF homodimerization, bead proximity signal. Microphthalmia-associated transcription factor (Homo sapiens), O75030. inhibition, % at 2.6 µM; in the data active = inhibition above about 50%
Target sequence (O75030 whole entry, looked up): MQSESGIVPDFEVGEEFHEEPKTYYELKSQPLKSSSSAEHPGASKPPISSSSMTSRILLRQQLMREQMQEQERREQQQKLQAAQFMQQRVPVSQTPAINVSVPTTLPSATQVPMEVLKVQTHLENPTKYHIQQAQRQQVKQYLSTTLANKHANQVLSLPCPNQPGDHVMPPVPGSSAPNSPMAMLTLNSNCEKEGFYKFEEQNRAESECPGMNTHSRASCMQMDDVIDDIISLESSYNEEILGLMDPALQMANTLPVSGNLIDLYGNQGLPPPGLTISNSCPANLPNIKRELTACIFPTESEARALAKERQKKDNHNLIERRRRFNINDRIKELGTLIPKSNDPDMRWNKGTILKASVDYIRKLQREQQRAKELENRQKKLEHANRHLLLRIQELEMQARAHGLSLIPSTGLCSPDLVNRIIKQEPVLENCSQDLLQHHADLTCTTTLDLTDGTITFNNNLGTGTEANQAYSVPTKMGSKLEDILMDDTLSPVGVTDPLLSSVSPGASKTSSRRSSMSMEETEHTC
FBW7 act = FBW7 E3 ligase activators, primary screen, biochemical, AlphaScreen, human | AID 1259310, 2017 | AlphaScreen FBW7–phospho-cyclin E peptide binding, activator screen | F-box/WD repeat-containing protein 7 (Homo sapiens), Q969H0 | 0.13% of 650,000 active | normalized activity (activation), % at 26.1 µM; in the data active = normalized activity above about 1.9%;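 note: purified mutant Fbw7 with reduced substrate affinity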
GPR151 ag = activators of human GPR151, primary screen, cell-based, PathHunter beta-arrestin, luminescence | G-protein coupled receptor 151 (Homo sapiens), Q8TDV0 | PathHunter beta-arrestin GPR151 cells | activation, % at 11.2 µM | 1% of 650,000 active | AID 1508602, 2020; in the data active = activation above about 4.9%
TEAD-YAP block = TEAD-YAP interaction inhibition, primary screen, TEAD-YAP interaction inhibitor project, luminescence, HEK-TIYL cells; TEAD-Gal4/YAP UAS-luciferase luminescence; inhibition, % at 9.12 µM; 1.4% of 640,000 active; in the data active = inhibition above about 32%
A number is an active result; 0 = inactive; ! = not active in a repeat.

SMILES | MITF primary | FBW7 act | GPR151 ag | TEAD-YAP block
Cc1ccc(C(=O)c2sc3nc4c(cc3c2N)C(=O)CCC4)cc1 | 0 | 0 | 0 | 47
O=C1NC2(CCCc3sccc32)C(=O)N1Cc1c(F)cccc1Cl (stereo not given) | 0 | 0 | 0 | 0
CCOc1ccc(-c2cnc3ccccc3n2)cc1 | 0 | 0 | 0 | 75.3
Cc1ccc(S(=O)(=O)N(C)CCOC(=O)Nc2ccccc2)cc1 | 0 | 0 | 0 | 0
O=C(O)c1cccc(-c2cnn3c(NCc4cccs4)ccnc23)c1 | 0 | 0 | 0 | 94
O=C1c2cccc3c(Oc4ccccc4[N+](=O)[O-])ccc(c23)C(=O)N1n1cnnc1 | 0 | 0 | 0 | 35.6
CN(C)CCCN(C(=O)c1ccc(Br)s1)c1nc2c(F)cc(F)cc2s1 | 0 | 3.2 | 0 | 0
CCOc1ccccc1CN1CCC(C(=O)N2CCCC2)CC1 | 0 | 0 | 0 | 0
CCC(C)NC(=O)C(Cc1ccccc1)NS(=O)(=O)c1cccs1 (stereo not given) | 0 | 0 | 0 | 0
COCc1cc(C)nc2sc3c(=O)n(-c4ccc(C)cc4C)nnc3c12 | 0 | 0 | 0 | 0
O=C1/C(=C/c2ccccc2)SC(=S)N1N1C(=O)c2ccccc2C1=O | 0 | 0 | 0 | 0
CCCNc1nc(Nc2ccccc2)nc2c1ncn2-c1ccccc1 | 0 | 0 | 0 | 0
O=C(NCCc1ccccn1)C1CC12CCN(Cc1ccc3nsnc3c1)CC2 (stereo not given) | 0 | 0 | 0 | 0
N/C(=N\OC(=O)c1ccccc1I)c1ccccn1 | 0 | 0 | 0 | 0
Cc1nnc2c(Nc3ccc(CC(=O)O)cc3)nc3ccccc3n12 | 0 | 0 | 0 | 0
O=C(/C=C/c1ccc(O)c(O)c1)OC(Cc1ccc(O)c(O)c1)C(=O)O (stereo not given) | 88.5 | 0 | 0 | 0
COc1ccc(N2CC(C(=O)O)CC2=O)c(OC)c1 (stereo not given) | 0 | 0 | 0 | 0
O=C(NC1CC1)c1ccc2nc(NC3CCC(O)CC3)sc2c1 (stereo not given) | 0 | 0 | 0 | 0
COC(=O)c1c(NC(=O)C2CCCCC2)sc2c1CCCC2 | 0 | 0 | 0 | 0
Cc1ccc(-c2ncn(-c3ccc(Nc4ncc5cccc(-c6ccc(C)nc6)c5n4)cc3)n2)cn1 | 0 | 2.3 | 0 | 0
OCCN1CCN(C2CCN(Cc3cc(Br)ccc3O)CC2)CC1 | 53 | 0 | 0 | 0
CC(=O)N1c2ccccc2NC2=C(C(=O)CCC2)C1c1ccccc1 (stereo not given) | 0 | 0 | 0 | 37.1
O=c1oc2c(O)c(O)cc3c(=O)oc4c(O)c(O)cc1c4c23 | 94! | 0 | 0 | 0
Cc1cnc(Nc2ccc(N3CCOCC3)cc2)nc1Nc1ccc2c(c1)OCO2 | 0 | 0 | 0 | 79.6
Cc1cccc(-c2noc(CCC(=O)N(C)C)n2)c1 | 0 | 0 | 0 | 0
SMILES | MITF primary | FBW7 act | GPR151 ag | TEAD-YAP block
COc1ccc(-n2ncc3c(Nc4ccc(OC)c(Cl)c4)ncnc32)cc1 | 0 | 0 | 0 | 54
COc1ccc(CNC(=O)C(=O)N/N=C/c2cccc(OC)c2O)cc1 | 53 | 0 | 0 | 0
COc1ccc(CCNc2nc(N3CCOCC3)nc3c2ncn3CCN2CCCC2=O)cc1 | 0 | 0 | 0 | 0
COc1cccc(N2C(=O)NC(=O)/C(=C/c3c(OC)ccc4ccccc34)C2=O)c1 | 0 | 0 | 0 | 0
COc1ccc(COC(=O)C2=C(C)NC(=O)NC2c2ccc([N+](=O)[O-])cc2)cc1 (stereo not given) | 0 | 0 | 0 | 44
O=C(O)c1ccccc1C(=O)Nc1nc(-c2ccc(Br)cc2)cs1 | 0 | 2.1 | 0 | 0
COc1ccc(Cl)cc1-n1c(=S)sc2c(=O)n(-c3ccc(F)cc3)c(SCC3CCCO3)nc21 (stereo not given) | 0 | 0 | 0 | 0
Cc1ccn2cc(-c3cc4ccccc4oc3=O)nc2c1 | 0 | 0 | 0 | 0
CCOc1cccc(OCCn2ccnc2)c1 | 0 | 0 | 0 | 0
CCN(CC)C(=O)C1CCCN(c2nc(NCCc3ccc(OC)cc3)c3ncn(-c4ccsc4)c3n2)C1 (stereo not given) | 0 | 0 | 0 | 33.1
COC(=O)C1=CN(Cc2ccc(OC)cc2)C=C(C(=O)OC)C1c1ccc(OC)c(OCc2ccccc2)c1 | 0 | 0 | 0 | 50.1
COc1ccc(C(=O)N2CCC(c3ccncc3)CC2)c2ccccc12 | 0 | 0 | 0 | 0
c1ccc(-n2cnc3c(NCc4nc5ccccc5[nH]4)nc(N4CCOCC4)nc32)cc1 | 0 | 0 | 0 | 82.2
Cn1c(Nc2nc(NCc3nc4ccccc4[nH]3)c3ncn(C4CCCCC4)c3n2)nc2ccccc21 | 0 | 0 | 0 | 34
NC(=O)c1cc(NC(=O)CSc2nnc(Nc3ccccc3F)s2)cc(C(N)=O)c1 | 0 | 0 | 0 | 0
CCOc1ccc(S(=O)(=O)NCc2ccco2)c(C)c1C | 0 | 0 | 0 | 0
O=C(Nc1ccc2c(c1)OCO2)c1cnc(Nc2ccc(N3CCOCC3)cc2)s1 | 0 | 0 | 0 | 0
c1ccc(-c2nc(NCc3nc4ccccc4[nH]3)c3ncn(-c4ccsc4)c3n2)cc1 | 0 | 0 | 0 | 58
CS/C(=C\[N+](=O)[O-])Nc1ccc(C(C)(C)C)cc1 | 0 | 0 | 0 | 55
Cc1ccc(CNS(=O)(=O)c2ccc(F)c(C(=O)Nc3cc(C(F)(F)F)ccc3Cl)c2)cc1 | 0 | 0 | 0 | 0
Cc1cc(=O)[nH]c(N/N=C/c2cc3c4c(c2O)CCCN4CCC3)n1 | 0 | 0 | 0 | 86
CC(C)OCCCn1c(=S)[nH]c2ccccc2c1=O | 0 | 0 | 0 | 0
Cc1cccn2c(=O)c3cc(C(=O)N(C)c4ccccc4)n(C)c3nc12 | 0 | 0 | 0 | 0
COc1ccc(-c2[nH]ncc2C(=O)NCc2ccccc2Cl)cc1 | 0 | 0 | 0 | 0
NC(=O)c1ccc(-c2cn3c(NC(=O)CC4CC4)cnc3cn2)cc1 | 0 | 0 | 0 | 0
SMILES | MITF primary | FBW7 act | GPR151 ag | TEAD-YAP block
O=C(Oc1cc(O)cc2c1C[C@@H](OC(=O)c1cc(O)c(O)c(O)c1)[C@@H](c1cc(O)c(O)c(O)c1)O2)c1cc(O)c(O)c(O)c1 | 62 | 0 | 0 | 0
COc1c(O)ccc(/C=N/NC(=O)COc2cccc(C)c2)c1[N+](=O)[O-] | 0 | 0 | 0 | 0
O=C(CCc1ccccc1)Nc1cc([N+](=O)[O-])ccc1F | 0 | 0 | 0 | 61
CC(C)(C)c1ccc(S(=O)(=O)N2CCN(Cc3ccc4c(c3)OCO4)CC2)cc1 | 0 | 0 | 0 | 0
CSc1ccc(/C=C2\C(=O)ON=C2C)cc1 | 78.7 | 0 | 0 | 0
CC(C)(C)NC(=O)c1cccc2ccccc12 | 0 | 0 | 0 | 0
CN1CCC(NCc2ccccc2C(F)(F)F)CC1 | 0 | 0 | 0 | 0
COc1cc(C=O)ccc1OCc1nnnn1-c1ccccc1 | 0 | 2.0 | 0 | 0
O=C1C(=O)c2ncccc2-c2cccnc21 | 57 | 0 | 0 | 75
Ic1ccc2ncnc(Nc3ccccc3)c2c1 | 0 | 0 | 0 | 0
CC(=O)N1CCN(C(=O)C2(c3cccs3)CCOCC2)CC1 | 0 | 0 | 0 | 0
